PubChem BioAssay AID1060 (Emory University Molecular Libraries Screening Center, 2008)
Measured potencies and affinities stand elsewhere. Active and inactive are the calls of the source.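 Rule for the calls: active = fitted half-inhibition concentration at or below a set limit, with percent of control there at most 60; inactive = the rest.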

Each molecule was assayed against Estrogen receptor beta (Homo sapiens) (UniProt Q92731) (assay: blockers of SRC-3 recruitment to ERβ – biochemical, ELISA, streptavidin-HRP readout, orthogonal assay, confirmation (AID 1060)). Details: ERbeta-SRC-3 coactivator binding ELISA; series mostly up to 50 µM; percent of control: at the top concentration.
Sequence of Estrogen receptor beta (Homo sapiens) (Q92731 whole entry, looked up): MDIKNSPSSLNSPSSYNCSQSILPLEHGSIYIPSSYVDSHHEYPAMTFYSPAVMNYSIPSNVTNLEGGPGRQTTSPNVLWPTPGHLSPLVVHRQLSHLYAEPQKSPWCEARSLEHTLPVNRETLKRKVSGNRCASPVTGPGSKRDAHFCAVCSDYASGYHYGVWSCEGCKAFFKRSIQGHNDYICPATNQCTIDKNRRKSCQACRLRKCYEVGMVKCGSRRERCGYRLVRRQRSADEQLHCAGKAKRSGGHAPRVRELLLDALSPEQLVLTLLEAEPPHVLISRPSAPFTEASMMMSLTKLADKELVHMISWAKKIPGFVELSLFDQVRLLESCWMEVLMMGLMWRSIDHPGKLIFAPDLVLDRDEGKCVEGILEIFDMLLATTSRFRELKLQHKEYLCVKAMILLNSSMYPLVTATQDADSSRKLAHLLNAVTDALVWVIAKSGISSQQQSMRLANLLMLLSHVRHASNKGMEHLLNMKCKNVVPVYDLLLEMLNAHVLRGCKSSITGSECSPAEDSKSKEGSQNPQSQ

Percent of control, inactive:
CC1CC(C(F)(F)C(F)(F)F)n2nc(C(=O)O)cc2N1 (stereo unspecified) 114%, Cc1ccc(C(=O)CSC2=C(C#N)C(c3ccco3)CC(=O)N2)c(C)c1 (stereo unspecified) 134%, CCC(=O)Nc1cccc(NC(C)=O)c1 101%, CCCNCC1COc2ccccc2O1 (stereo unspecified) 109%, Cc1sc2ncnc(NCc3ccco3)c2c1C 141%, CSc1nc2c(c(=O)[nH]1)C(c1cccs1)C1=C(CCCC1=O)N2 (stereo unspecified) 132%, NC(=O)c1cccc2c1C(=O)N(C1CCCCC1)C2 118%, Cc1cc(-c2csc(N)n2)c(C)n1C 97.3%, O=S(=O)(Nc1ncnc2sc3c(c12)CCC3)c1ccc2ccccc2c1 131%, CCc1cc(=O)[nH]c(SCC(=O)Nc2ccc(C(=O)OC)cc2)n1 102%, Cc1cc(C)cc(OCC(=O)Nc2ccc(N3CCCC3)cc2)c1 117%, COc1ccc2nc(-c3ccco3)c(-c3ccco3)nc2c1 62.9%, CCC(=O)Nc1ccc(C(=O)Cn2nc(C(=O)O)c3ccccc3c2=O)cc1 109%, COc1ccccc1-c1nnc2sc(-c3cnccn3)nn12 97%, COc1ccc2c(=O)c3c(=O)n(Cc4ccco4)c(-c4ccco4)nc3oc2c1 131%, COc1ccc(CCNC(=O)c2ccc3nc(-c4ccco4)c(-c4ccco4)nc3c2)cc1OC 99.6%
